Several values for one entry are separate records, joined by “and”; a condition that tells them apart may be missing. Equal values may be shown once. Inconclusive results are not listed. A call without a number means that no potency is given here. The source holds several records for some structures; these can differ, active in one and inactive in another. Activity calls are given as the source filed them. Unless noted, the call rests on the fitted dose curve.
Columns and labels:
[1] = Nuclear factor erythroid 2-related factor 2/antioxidant responsive element (Nrf2/ARE) small molecule agonists: qHTS cell viability counter screen in human keratinocytes (AID 1919968; active means well fitted curve in the direction sought with a large enough effect in the repeat runs; an effect the other way counts as inactive or inconclusive; further: nearly all actives have a fitted effect of over 55% in size)
How it was run: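 Cytotoxicity was multiplexed with the Nrf2/ARE luciferase assay in the same wells. Stably transfected HaCaT keratinocytes were treated with test compounds for 23 h at 37 C. Cell viability was then measured by CellTiter-Fluor fluorescence.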

[2] = Nuclear factor erythroid 2-related factor 2/antioxidant responsive element (Nrf2/ARE) small molecule agonists: luciferase reporter gene qHTS assay in human keratinocytes (AID 1919969); further: nearly all actives have a fitted effect of over 35% in size; further: potency means the concentration at half of the fitted maximal effect
[3] = target: KiSS-1 receptor (Homo sapiens) (UniProt Q969F8); assay: Human kisspeptin (KISS1R) small molecule agonists, calcium flux assay in KISS1R-HEK293 cells (AID 1920064; active means well fitted curve in the direction sought with a large enough effect in the repeat runs; an effect the other way counts as inactive or inconclusive)
How it was run: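 Agonist activity is monitored as intracellular calcium rise in engineered HEK293 cells carrying human KISS1R. Cells are dye-loaded for 1 h at 37 C before compound addition, and fluorescence is recorded for 3 min.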

[4] = G protein-coupled receptor (GPCR) small molecule agonists, calcium flux assay: HEK293 wild type cell line counter screen (AID 1920065)
How it was run: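 Seed cells, incubate 18 h (37 C, 5% CO2); add calcium dye, 1 h at 37 C; pin-transfer compounds, ATP control or DMSO; read fluorescence 480/540 nm each second for 3 min.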

[5] = p53 small molecule agonists, cell-based qHTS assay with human liver microsomes (AID 1963577)
How it was run: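 p53RE-bla cells, 4,000/well, compound added after 5 h, with human liver microsomes 0.5 mg/mL and NADPH 0.5 mg/mL final; 16 h at 37 C, then LiveBLAzer 2 h RT, fluorescence.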

[6] = p53 small molecule agonists, cell-based qHTS assay with rat liver microsomes (AID 1963578)
How it was run: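 p53RE-bla cells, 4,000/well, pre-incubated 5 h, then given compounds plus rat liver microsomes (0.5 mg/mL final) and NADPH (0.5 mg/mL final). Incubation 16 h at 37 C; beta-lactamase reporter read by LiveBLAzer fluorescence after 2 h at room temperature.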

[7] = p53 small molecule agonists, cell-based qHTS assay with human liver microsomes: qHTS cell viability counter screen (AID 1963579); further: nearly all actives have a fitted effect of over 45% in size
How it was run: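 p53RE-bla cells, 4,000/well, dosed 5 hours after plating, with human liver microsomes (0.5 mg/mL final) plus NADPH (0.5 mg/mL final), 16 hours at 37 C. Viability read as CellTiter-Glo luminescence after 30 min at room temperature.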

[8] = p53 small molecule agonists, cell-based qHTS assay with rat liver microsomes: qHTS cell viability counter screen (AID 1963580); further: nearly all actives have a fitted effect of over 45% in size
How it was run: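 Cytotoxicity counter screen: intracellular ATP measured by CellTiter-Glo luminescence in the same wells as the beta-lactamase reporter read, on HCT-116 p53RE-bla cells exposed 16 h at 37 C to compounds with rat liver microsomes and NADPH, each 0.5 mg/mL final.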

[9] = p53 small molecule agonists, cell-based qHTS assay: qHTS cell viability counter screen (AID 1963581); further: nearly all actives have a fitted effect of over 45% in size
How it was run: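 Viability was counter-screened in parallel with the p53 agonist reporter by measuring intracellular ATP luminescence in the same HCT-116 p53RE-bla wells after 16 h compound treatment at 37 C.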

[10] = p53 small molecule agonists, cell-based qHTS assay (AID 1963582; active means well fitted activation curve with a large enough effect in the signal ratio in the repeat runs, not every such curve was filed as active; the % refers to the signal ratio)
How it was run: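 Cells carrying a p53-responsive bla reporter are treated with test compounds for 16 h at 37 C; beta-lactamase activity is then detected with LiveBLAzer B/G FRET substrate after 2 h at room temperature.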

[11] = target: 5-hydroxytryptamine receptor 2A (Homo sapiens) (UniProt P28223); assay: 5-hydroxytryptamine receptor 2A (HTR2A) small molecule antagonists, cell-based qHTS assay (AID 1963586); further: nearly all actives have a fitted effect of over 45% in size; further: potency means the concentration at half of the fitted maximal effect
How it was run: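 CHO cells stably expressing human HTR2A were plated for 18 h at 37 C, then loaded with calcium dye for 1 h. Compounds were preincubated 5 min at room temperature before DOI (4 nM solution) was added. Kinetic fluorescence was read for 3 min.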

[12] = target: 5-hydroxytryptamine receptor 2A (Homo sapiens) (UniProt P28223); assay: 5-hydroxytryptamine receptor 2A (HTR2A) small molecule agonists, cell-based qHTS assay (AID 1963587); further: nearly all actives have a fitted effect of over 30% in size
How it was run: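 CHO cells stably expressing human HTR2A, plated 18 h, loaded with calcium dye 1 h at 37 C. Agonist mode: compounds added and intracellular calcium fluorescence recorded kinetically for 2 min at 1 sec intervals.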

[13] = target: Muscarinic acetylcholine receptor M1 (Homo sapiens) (UniProt P11229); assay: Cholinergic receptor muscarinic 1 (CHRM1) small molecule antagonists, cell-based qHTS assay (AID 1963588); further: nearly all actives have a fitted effect of over 40% in size
How it was run: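 Compounds were tested at 15 concentrations in three independent runs. Dye-loaded CHRM1-CHO cells were exposed 5 min at room temperature before stimulation by acetylcholine added at 50nM. Intracellular calcium was read kinetically on FDSS for 3 min.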

[14] = target: Muscarinic acetylcholine receptor M1 (Homo sapiens) (UniProt P11229); assay: Cholinergic receptor muscarinic 1 (CHRM1) small molecule agonists, cell-based qHTS assay (AID 1963589); further: nearly all actives have a fitted effect of over 35% in size
How it was run: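 Cells were plated and incubated 18 h at 37 C/5% CO2, loaded with calcium dye for 1 h at 37 C, then treated with compounds in DMSO. Fluorescence was recorded kinetically at 1 sec intervals.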

[15] = cAMP Responsive Elements (CRE) small molecule agonists, cell-based qHTS assay (AID 1963590)
How it was run: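 Cells carrying a CRE-driven beta-lactamase reporter (HEK 293T) are seeded, incubated overnight (18 h), and treated with test compounds for 3 h at 37 C; reporter activity is then detected with a FRET substrate after 2 h at room temperature.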

[16] = cAMP Responsive Elements (CRE) small molecule antagonists, cell-based qHTS assay (AID 1963591; active means well fitted inhibition curve with a large enough effect in the signal ratio in the repeat runs, not every such curve was filed as active; the % refers to the signal ratio)
How it was run: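 Cells (CRE-bla HEK 293T, DMEM with 10% dialyzed FBS and 25 mM HEPES) are seeded and incubated 18 h. Compounds are added with NKH477 agonist at 0.25 uM final for 3 h, then FRET substrate for 2 h.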

[17] = target: Beta-2 adrenergic receptor (Homo sapiens) (UniProt P07550); assay: Adrenergic beta2 receptor (ADRB2) small molecule antagonists, cell-based qHTS assay (AID 1963592); further: series mostly up to about 92 µM; nearly all actives have a fitted effect of over 50% in size
How it was run: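 Assay format: CHO-ADRB2 cells, 18-20hr seeding at 37C/5% CO2, then compound plus 1nM isoproterenol agonist mix for 0.5hr RT. Homogeneous time-resolved fluorescence cAMP detection after 1hr, expressed as 665/615 nm ratio.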

[18] = target: Beta-2 adrenergic receptor (Homo sapiens) (UniProt P07550); assay: Adrenergic beta2 receptor (ADRB2) small molecule agonists, cell-based qHTS assay (AID 1963593);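 further: CHO cells stably overexpressing human ADRB2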
How it was run: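 CHO cells stably over-expressing ADRB2 were plated overnight at 37C, then dosed with compounds plus a stimulation mix containing 100uM IBMX and 25uM Ro-20-1724 for 0.5hr at room temperature. cAMP was measured by HTRF competition, 1hr.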

[19] = target: D(2) dopamine receptor (Homo sapiens) (UniProt P14416); assay: Dopamine D2 receptor (DRD2) small molecule agonists, cell-based qHTS assay (AID 1963594); further: nearly all actives have a fitted effect of over 35% in size
How it was run: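 HEK293 cells stably expressing human DRD2, pre-treated with PDE inhibitor Ro20-1724 (0.1 mM final) and compound 10 min at room temperature, then stimulated with NKH477 (200nM […]) for 30 min. cAMP read by HTRF (665/620 nm).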

[20] = target: D(2) dopamine receptor (Homo sapiens) (UniProt P14416); assay: Dopamine D2 receptor (DRD2) small molecule antagonists, cell-based qHTS assay (AID 1963595; active means well fitted inhibition curve with a large enough effect in the signal ratio in the repeat runs, with a control signal flat; the % refers to the signal ratio)
How it was run: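 DRD2-HEK293; 0.1 mM Ro20-1724; cpd 10 min RT; NKH477 200 nM + quinpirole 12 nM, 30 min RT; HTRF cAMP (cAMP-d2/anti-cAMP cryptate), 665/620 nm ratio after 1 h.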

Chain of 5-hydroxytryptamine receptor 2A (Homo sapiens) (P28223 whole entry, looked up): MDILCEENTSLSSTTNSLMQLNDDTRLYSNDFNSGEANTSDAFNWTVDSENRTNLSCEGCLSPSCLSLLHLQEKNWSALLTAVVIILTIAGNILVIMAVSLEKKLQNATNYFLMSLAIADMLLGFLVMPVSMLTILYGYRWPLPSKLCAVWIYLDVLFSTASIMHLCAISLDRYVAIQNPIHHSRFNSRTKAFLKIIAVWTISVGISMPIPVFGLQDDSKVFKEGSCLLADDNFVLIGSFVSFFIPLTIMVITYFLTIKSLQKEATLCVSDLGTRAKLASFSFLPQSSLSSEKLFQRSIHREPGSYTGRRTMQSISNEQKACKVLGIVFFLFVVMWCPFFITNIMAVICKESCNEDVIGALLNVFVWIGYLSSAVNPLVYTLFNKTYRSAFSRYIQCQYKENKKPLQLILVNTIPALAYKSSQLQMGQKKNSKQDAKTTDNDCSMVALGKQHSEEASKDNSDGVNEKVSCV
Chain of KiSS-1 receptor (Homo sapiens) (Q969F8 whole entry, looked up): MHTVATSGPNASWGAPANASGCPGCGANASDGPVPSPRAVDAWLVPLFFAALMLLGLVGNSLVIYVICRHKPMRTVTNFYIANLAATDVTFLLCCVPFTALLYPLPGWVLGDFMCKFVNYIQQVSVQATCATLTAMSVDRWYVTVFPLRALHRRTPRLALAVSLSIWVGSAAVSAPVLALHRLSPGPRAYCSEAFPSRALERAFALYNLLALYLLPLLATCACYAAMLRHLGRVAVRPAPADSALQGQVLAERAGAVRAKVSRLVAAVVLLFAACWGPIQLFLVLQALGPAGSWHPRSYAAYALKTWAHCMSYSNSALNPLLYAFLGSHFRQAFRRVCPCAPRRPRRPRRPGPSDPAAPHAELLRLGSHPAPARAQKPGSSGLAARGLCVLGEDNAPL
Chain of Beta-2 adrenergic receptor (Homo sapiens) (P07550 whole entry, looked up): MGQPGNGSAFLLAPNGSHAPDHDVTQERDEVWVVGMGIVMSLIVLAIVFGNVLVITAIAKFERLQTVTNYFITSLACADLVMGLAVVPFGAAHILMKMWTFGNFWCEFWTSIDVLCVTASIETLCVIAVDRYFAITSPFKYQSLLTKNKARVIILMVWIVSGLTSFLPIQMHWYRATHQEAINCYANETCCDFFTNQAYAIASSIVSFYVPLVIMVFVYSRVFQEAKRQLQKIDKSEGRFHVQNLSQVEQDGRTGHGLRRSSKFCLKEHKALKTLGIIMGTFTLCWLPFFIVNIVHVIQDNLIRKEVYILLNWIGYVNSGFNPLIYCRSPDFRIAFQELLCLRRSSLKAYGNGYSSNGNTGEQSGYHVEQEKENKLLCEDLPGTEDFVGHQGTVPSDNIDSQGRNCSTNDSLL
Chain of D(2) dopamine receptor (Homo sapiens) (P14416 whole entry, looked up): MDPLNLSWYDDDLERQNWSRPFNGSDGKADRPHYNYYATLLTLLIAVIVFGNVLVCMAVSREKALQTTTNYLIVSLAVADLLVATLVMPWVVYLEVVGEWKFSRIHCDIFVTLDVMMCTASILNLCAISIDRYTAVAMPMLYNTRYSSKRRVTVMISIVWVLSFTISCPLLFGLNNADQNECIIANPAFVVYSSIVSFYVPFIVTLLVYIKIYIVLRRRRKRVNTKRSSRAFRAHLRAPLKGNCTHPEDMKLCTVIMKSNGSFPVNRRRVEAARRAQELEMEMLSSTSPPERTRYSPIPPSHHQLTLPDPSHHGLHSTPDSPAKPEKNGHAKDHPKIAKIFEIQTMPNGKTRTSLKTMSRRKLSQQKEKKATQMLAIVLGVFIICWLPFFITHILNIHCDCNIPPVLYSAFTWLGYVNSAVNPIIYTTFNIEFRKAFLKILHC
Chain of Muscarinic acetylcholine receptor M1 (Homo sapiens) (P11229 whole entry, looked up): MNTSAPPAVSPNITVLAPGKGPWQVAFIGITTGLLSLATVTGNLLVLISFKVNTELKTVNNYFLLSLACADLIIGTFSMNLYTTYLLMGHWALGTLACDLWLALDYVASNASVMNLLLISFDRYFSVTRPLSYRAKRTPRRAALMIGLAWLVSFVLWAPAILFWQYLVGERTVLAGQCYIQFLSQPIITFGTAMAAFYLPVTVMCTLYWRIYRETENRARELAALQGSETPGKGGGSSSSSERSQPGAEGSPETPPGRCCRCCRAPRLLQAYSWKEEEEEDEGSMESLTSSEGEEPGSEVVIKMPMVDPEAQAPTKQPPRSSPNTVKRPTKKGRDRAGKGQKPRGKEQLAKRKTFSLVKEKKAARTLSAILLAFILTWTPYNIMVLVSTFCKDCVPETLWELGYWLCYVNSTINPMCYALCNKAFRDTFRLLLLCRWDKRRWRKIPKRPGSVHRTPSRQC

Compound	Potency [1]	Potency [2]	Potency [3]	Potency [4]	Potency [5]	Potency [6]	Potency [7]	Potency [8]	Potency [9]	Potency [10]	Potency [11]	Potency [12]	Potency [13]	Potency [14]	Potency [15]	Potency [16]	Potency [17]	Potency [18]	Potency [19]	Potency [20]
COC(=O)c1cc(Cl)c(NC(C)=O)cc1OC	inactive	inactive	inactive	inactive	inactive	inactive	inactive	inactive	inactive	inactive	inactive	inactive	inactive	inactive	inactive	inactive	inactive	inactive	inactive	inactive
CC(C)(CO)[C@@H](O)C(=O)NCCC(=O)O	inactive	inactive	inactive	inactive	inactive	inactive	inactive	inactive	inactive	inactive	inactive	inactive	inactive	inactive	inactive	inactive	inactive	inactive	inactive	
c1cc(C(c2ccc(OCC3CO3)cc2)C(c2ccc(OCC3CO3)cc2)c2ccc(OCC3CO3)cc2)ccc1OCC1CO1 (stereo unspecified)	inactive	22.5 µM (active) and 21.7 µM (active)		inactive			inactive	inactive	inactive		inactive	inactive	inactive	inactive			inactive	inactive	inactive	inactive
CC(=O)[C@@]1(O)CC[C@H]2[C@@H]3CCC4=CC(=O)CC[C@]4(C)[C@H]3CC[C@@]21C	inactive	inactive		inactive			inactive	inactive	inactive						inactive			inactive	inactive	inactive
Cc1ccc(C(=O)Nc2ccc(S(=O)(=O)O)c3cc(S(=O)(=O)O)cc(S(=O)(=O)O)c23)cc1NC(=O)c1cccc(NC(=O)Nc2cccc(C(=O)Nc3cc(C(=O)Nc4ccc(S(=O)(=O)O)c5cc(S(=O)(=O)O)cc(S(=O)(=O)O)c45)ccc3C)c2)c1	inactive	inactive	inactive	inactive	inactive	inactive	inactive	inactive	inactive	inactive	inactive	inactive	inactive	inactive	inactive	inactive	inactive	inactive	inactive	inactive
CC(=O)/C=C/c1ccco1	inactive	inactive	inactive	inactive	inactive	inactive	inactive	inactive	inactive	inactive	inactive	inactive	inactive	inactive	inactive	inactive	inactive	inactive	inactive	inactive
Cc1ccc(S(N)(=O)=O)cc1	inactive	inactive			inactive	inactive	inactive	inactive	inactive	inactive	inactive	inactive	inactive	inactive	inactive	inactive	inactive		inactive	inactive
C=C(C)C(=O)OCCC[Si](Cl)(Cl)Cl	inactive	inactive		inactive	inactive		inactive	inactive	inactive	inactive	inactive	inactive	inactive	inactive	inactive	inactive	inactive	inactive	inactive	inactive
COc1ccc(-c2coc3cc(O)cc(O)c3c2=O)cc1	inactive	inactive			inactive	inactive	inactive	inactive	inactive	inactive	inactive and 33.4 µM (active)	inactive	inactive	inactive					inactive	inactive
c1ccc2nccnc2c1	inactive	inactive			inactive	inactive	inactive	inactive	inactive	inactive	inactive	inactive	inactive	inactive	inactive	inactive	inactive		inactive	inactive
COCCCOc1ccnc(CS(=O)c2nc3ccccc3[nH]2)c1C (stereo unspecified)	inactive	30.5 µM (active)	inactive	inactive	inactive	inactive	inactive	inactive	inactive	inactive					inactive	inactive	inactive	inactive	inactive	inactive
C=CCCC	inactive	inactive	inactive	inactive	inactive	inactive	inactive	inactive	inactive	inactive	inactive	inactive	inactive	inactive	inactive	inactive	inactive		inactive	inactive
CCCCCCCOC(=O)c1ccccc1C(=O)OCCCCCCC	inactive	inactive	inactive	inactive	inactive	inactive	inactive	inactive	inactive	inactive	inactive	inactive	inactive	inactive	inactive	inactive	inactive	inactive		inactive
CC(C)CC(O)CC(C)C	inactive	inactive	inactive	inactive	inactive	inactive	inactive	inactive	inactive	inactive		inactive	inactive	inactive	inactive	inactive	inactive		inactive	inactive

Source: PubChem BioAssay (Tox21)
